Sampled rows, rich in hits. Any-hit rate of the full collection: about 0.95%.
Tb PYK inh: inhibitors of Trypanosoma brucei pyruvate kinase; Potency, µM (top dose mostly 76.8 µM), without a hit: at the top dose activity, negative = inhibition, actives largely listed as inhibitors; TbPYK enzyme, Kinase-Glo Plus ATP luminescence, 45 min; actives 0.12% (n = 410,000); also: nearly all actives have a fitted effect of over 50% in size
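Quantitative HTS: titrated library compounds versus trypanosomal pyruvate kinase in TEA buffer (pH 7.2) containing KCl, MgCl2, BSA and Tween-20. Reactions were initiated with ADP, 130 uM final. Kinase-Glo Plus luminescence was read after 45 min at RT.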
Giardia FBPA inh-1: blocks Giardia fructose-bisphosphate aldolase activity; A8B2U2; actives 0.71% (n = 290,000); Potency, µM (doses to about 59.6 µM), inactives show at the top dose activity, negative = inhibition, hits mostly inhibitors; purified Giardia FBPA; also: nearly all actives have a fitted effect of over 55% in size
Target sequence (A8B2U2 whole entry, looked up): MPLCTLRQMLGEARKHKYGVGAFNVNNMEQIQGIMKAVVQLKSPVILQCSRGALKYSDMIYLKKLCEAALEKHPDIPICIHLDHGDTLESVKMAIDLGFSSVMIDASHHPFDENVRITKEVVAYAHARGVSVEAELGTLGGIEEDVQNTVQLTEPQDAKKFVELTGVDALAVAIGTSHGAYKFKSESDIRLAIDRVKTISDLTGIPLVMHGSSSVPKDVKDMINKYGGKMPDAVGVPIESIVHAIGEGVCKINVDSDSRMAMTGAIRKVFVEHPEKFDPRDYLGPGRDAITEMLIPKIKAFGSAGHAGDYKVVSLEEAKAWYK
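Giardia FBPA (40 nM reagent) was preincubated 10 min at RT with compound (up to 57.5 uM final), then substrate plus GAPDH/TPI/NAD/arsenate coupling system with diaphorase/resazurin was added; resorufin fluorescence (525/598 nm) was read after 20 min.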
RE007 growth inh: less growth of the S. pombe RE007 Vpr strain; S. pombe RE007 Vpr strain, BacTiter-Glo ATP luminescence, 24 h; Potency, µM (highest dose often 92.2 µM), without a hit: at the top dose activity change, negative = less growth, most hits filed as inhibitors; actives 0.21% (n = 360,000); active = well fitted falling curve with a large enough effect; inconclusive = small, poorly fitted or top-dose-only effect; inactive = no such curve, though single readings can be large or run the other way; also: nearly all actives have a fitted effect of over 50% in size
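Fission yeast strain RE007, carrying one chromosomally integrated HIV-1 vpr copy, was seeded at OD 0.01 in PMG+AL medium with 23 nL pinned compound. After 24 h at 30 °C and 99% humidity, viability was read by BacTiter-Glo luminescence.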
LmPK inh: inhibitors of Leishmania mexicana pyruvate kinase | purified LmPK, Kinase-Glo ATP luminescence, 1 h | Potency, µM (highest dose often 57.5 µM), inactives show top-dose activity change, negative = inhibition, usual class: inhibitors | actives 0.37% (n = 290,000) | Q27686 | AID 1721
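Purified LmPK (0.1 nM) with 0.5 mM PEP and 0.1 mM ADP in imidazole buffer pH 7.2 with MgCl2/KCl, 1 h at room temperature. ATP formed was read by luciferase luminescence and normalized to no-enzyme and uninhibited controls.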
Giardia growth: blocks growth of Giardia lamblia trophozoites; shares compounds with Giardia FBPA inh-1; actives 5% (n = 1,500); Potency, µM (doses to about 57.5 µM), for inactives: top-dose activity change, negative = inhibition, most hits filed as inhibitors; Giardia lamblia trophozoite growth inhibition; AID 2785;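 also: trophozoites exposed to compound for 48 h at 37 °C; nearly all actives have a fitted effect of over 70% in size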
Mammalian tox: counter-screen for Giardia aldolase inhibitors: mammalian cell toxicity; shares compounds with Giardia FBPA inh-1; mammalian cell viability counter-screen, qHTS; Potency, µM (doses to about 57.5 µM), for inactives: at the highest dose viability change, negative = toxicity, actives largely listed as inhibitors; actives 4% (n = 1,500); AID 2786;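 also: Chinese hamster ovary cells used as mammalian cytotoxicity surrogate; viability measured as cellular ATP by luminescence; compound exposure lasted 48 h before reading; nearly all actives have a fitted effect of over 60% in size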
Giardia FBPA inh-2: confirmation of Giardia fructose-bisphosphate aldolase inhibitors; actives 5% (n = 1,500); purified Giardia aldolase enzyme activity, qHTS; Potency, µM (titrated, usually from 57.5 µM), inactives show top-dose activity change, negative = inhibition, most hits filed as inhibitors; shares compounds with Giardia FBPA inh-1; also: nearly all actives have a fitted effect of over 45% in size
Rabbit FBPA inh: blocks rabbit muscle aldolase in Giardia aldolase selectivity test. shares compounds with Giardia FBPA inh-1. Rabbit muscle FBPA enzyme inhibition, selectivity counter-screen. Potency, µM (series often up to 57.5 µM), without a hit: at the highest dose activity, negative = inhibition, usual class: inhibitors. actives 4% (n = 1,500); also: nearly all actives have a fitted effect of over 60% in size
Target sequence (P00883 whole entry, looked up): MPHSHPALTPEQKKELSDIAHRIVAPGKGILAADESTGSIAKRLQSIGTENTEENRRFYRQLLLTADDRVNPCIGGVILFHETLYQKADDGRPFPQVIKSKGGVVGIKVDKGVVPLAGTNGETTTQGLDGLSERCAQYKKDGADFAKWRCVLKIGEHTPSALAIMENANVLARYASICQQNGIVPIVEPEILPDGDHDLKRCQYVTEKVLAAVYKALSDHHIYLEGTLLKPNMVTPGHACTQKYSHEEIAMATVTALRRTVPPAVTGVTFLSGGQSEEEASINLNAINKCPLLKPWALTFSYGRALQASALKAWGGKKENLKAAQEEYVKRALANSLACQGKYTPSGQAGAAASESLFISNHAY
GAPDH counter: counter-screen for Giardia aldolase inhibitors: GAPDH coupling enzyme. shares compounds with Giardia FBPA inh-1. GAPDH coupling enzyme counterscreen, biochemical, qHTS. Potency, µM (top dose mostly 57.5 µM), without a hit: at the highest dose activity change, negative = inhibition, usual class: inhibitors. actives 6% (n = 1,500). AID 2795; also: nearly all actives have a fitted effect of over 55% in size
Starred values were filed as active, the others as inactive; [ ] = remark or other dose. Unless noted, calls follow the shape of the dose curve; as a rule, active = well fitted curve in the direction sought with a large enough effect; inconclusive = small, poorly fitted or top-dose-only effect, or another doubt; inactive = no such curve, though single readings can be large; an effect the other way counts as inactive or inconclusive. % is scaled to controls: 0 for no effect and ±100 for the full control effect; potency is read from the fitted curve at half-maximal effect.

What do the screens show for `Cc1cc(-c2ccco2)c(C#N)c2nc3ccccc3n12`?
Tb PYK inh: 1%; Giardia FBPA inh-1: 1.3µM*; RE007 growth inh: -19%; LmPK inh: -10%; Giardia growth: -19%[38.3 µM]; Mammalian tox: -29%; Giardia FBPA inh-2: inconclusive; Rabbit FBPA inh: inconclusive; GAPDH counter: inconclusive

Results for CC(C)(C)N(CC#CCC(O)(c1ccccc1)c1ccccc1)CCO ?
Tb PYK inh: -6%; Giardia FBPA inh-1: 20µM*; RE007 growth inh: 18%; LmPK inh: -1%; Giardia growth: -6%; Mammalian tox: -3%; Giardia FBPA inh-2: -2%; Rabbit FBPA inh: 12%; GAPDH counter: 9%

What do the screens show for `CN(CC(=O)NCc1ccccc1)Cc1cccc(F)c1`?
Tb PYK inh: 2%; Giardia FBPA inh-1: 10µM*; RE007 growth inh: -7%; LmPK inh: -14%; Giardia growth: -30%; Mammalian tox: 3%; Giardia FBPA inh-2: 13%; Rabbit FBPA inh: 2%; GAPDH counter: 9%

How did CCCCCCCCCCCCCCCCOCCOCCOCCOCCOCCOCCOCCOCCOCCOCCOCCOCCOCCOCCOCCOCCOCCOCCOCCOCCO do in these assays?
Tb PYK inh: 3%

What do the screens show for `CC(=O)Nc1ccc(-c2ccc(NC(C)=O)c(O)c2)cc1O`?
Tb PYK inh: -7%; Giardia FBPA inh-1: -29%; RE007 growth inh: 16%; LmPK inh: -10%; Giardia growth: -5%[38.3 µM]; Mammalian tox: -19%; Giardia FBPA inh-2: 2.6µM*; Rabbit FBPA inh: -26%; GAPDH counter: inconclusive

How did O=C(O)CSc1ncnc2nc[nH]c12 do in these assays?
Tb PYK inh: -10%; Giardia FBPA inh-1: 0%; RE007 growth inh: -19%; LmPK inh: -5%

What do the screens show for `COc1cccc(OC)c1C(=O)Nc1sc2c(c1C(N)=O)CCN(Cc1ccccc1)C2`?
Tb PYK inh: 0%; Giardia FBPA inh-1: 13µM*; RE007 growth inh: -2%; LmPK inh: 5%; Giardia growth: -54%; Mammalian tox: -6%; Giardia FBPA inh-2: -2%; Rabbit FBPA inh: 15%; GAPDH counter: -10%

Results for O=C(O)Cn1c2ccccc2c2n[nH]c(=S)nc21 ?
Tb PYK inh: inconclusive; Giardia FBPA inh-1: 8.9µM*; RE007 growth inh: 8%; LmPK inh: 2%; Giardia growth: 19%; Mammalian tox: -3%; Giardia FBPA inh-2: 7%; Rabbit FBPA inh: 4%; GAPDH counter: 8%

What do the screens show for `C/C(=N\NC(N)=S)c1ccc2c(c1)OCCO2`?
Tb PYK inh: -11%; Giardia FBPA inh-1: 18µM*; RE007 growth inh: -26%; LmPK inh: 0%; Giardia growth: inconclusive; Mammalian tox: -10%; Giardia FBPA inh-2: 11%; Rabbit FBPA inh: 8%; GAPDH counter: 9%

Results for O=C(CCCCCCCCCCCCC1CCCC1)Nc1ccc(S(=O)(=O)c2ccc(NC(=O)CCCCCCCCCCCCC3CCCC3)cc2)cc1 ?
Tb PYK inh: -9%; Giardia FBPA inh-1: 9%

Results for O=C(O)CC(Cn1[nH]nnc1=S)c1ccccc1 (stereo unspecified) ?
Tb PYK inh: inconclusive; Giardia FBPA inh-1: 16µM*; RE007 growth inh: 12%; LmPK inh: 4%; Giardia growth: 66%; Mammalian tox: -9%; Giardia FBPA inh-2: -12%; Rabbit FBPA inh: 4%; GAPDH counter: 7%

How did CCOC(=O)C1CCN(C(=O)c2ccc3nc(-c4ccc(OC)cc4)c(-c4ccc(OC)cc4)nc3c2)CC1 do in these assays?
Tb PYK inh: 0%; RE007 growth inh: 6%; LmPK inh: 0%

How did Cc1ccc(C(=O)Nc2ncc(Cc3ccc(F)cc3)s2)o1 do in these assays?
Tb PYK inh: -2%; Giardia FBPA inh-1: -4%; RE007 growth inh: 1%; LmPK inh: -1%

What do the screens show for `COC(=O)c1ccc(OCc2nn[nH]n2)cc1`?
Tb PYK inh: 1%; Giardia FBPA inh-1: 32µM*; RE007 growth inh: 20%; LmPK inh: 0%; Giardia growth: 21%; Mammalian tox: 19%; Giardia FBPA inh-2: 14%; Rabbit FBPA inh: 12%; GAPDH counter: 14%

What do the screens show for `COc1cc(N=C2C(=O)N3c4c(cccc42)C(C)=CC3(C)C)cc(OC)c1`?
Tb PYK inh: 17%; Giardia FBPA inh-1: -17%; RE007 growth inh: -13%; LmPK inh: -2%

What do the screens show for `NNc1n[nH]c(=S)n1N`?
Tb PYK inh: -22%; Giardia FBPA inh-1: 1.8µM*; RE007 growth inh: -12%; LmPK inh: 0%; Giardia growth: 20%[38.3 µM]; Mammalian tox: -4%; Giardia FBPA inh-2: 16µM*; Rabbit FBPA inh: 18µM*; GAPDH counter: 18µM*

How did COc1ccc2c(c1)c1c(c(=O)n(-c3cccc(C)c3)c(=O)n1CC(=O)NCCC1=CCCCC1)n2C do in these assays?
Tb PYK inh: -7%

What do the screens show for `Cc1cccc(C(=O)Nc2nnc(-c3cccnc3)o2)c1`?
Tb PYK inh: 1%; Giardia FBPA inh-1: 16µM*; RE007 growth inh: -4%; LmPK inh: -7%; Giardia growth: inconclusive; Mammalian tox: inconclusive; Giardia FBPA inh-2: 4%; Rabbit FBPA inh: -1%; GAPDH counter: -1%

What do the screens show for `O=C(c1cccc(F)c1)N1CCN(Cc2cccc(Br)c2)CC1`?
Tb PYK inh: 4%; Giardia FBPA inh-1: 14µM*; RE007 growth inh: -7%; LmPK inh: -4%; Giardia growth: 5%; Mammalian tox: 1%; Giardia FBPA inh-2: 9%; Rabbit FBPA inh: 7%; GAPDH counter: 8%

Results for C=C1C[C@@H]2[C@H]3CCC4=CC(=O)C=C[C@]4(C)[C@@]3(F)[C@@H](O)C[C@]2(C)[C@]1(O)C(=O)COC(C)=O ?
Tb PYK inh: 2%

Results for Cc1cccc(-n2cnc(C(=O)O)c2)n1 ?
Tb PYK inh: 2%; Giardia FBPA inh-1: 20µM*; RE007 growth inh: 12%; LmPK inh: -3%; Giardia growth: 10%[10.4 µM]; Mammalian tox: 22%; Giardia FBPA inh-2: 2%; Rabbit FBPA inh: -2%; GAPDH counter: 4%

Compound activity from PubChem.
